Assay results from paper PMC11062922 (Nature Chemical Biology, 2023).
Where two headings read alike, the source gives them in different places.

Tests used:
[1] = tested on: ADCK3; parameters: species or system human, MV4-11 + K-562 + COLO205 + SK-N-BE2 + OVCAR-8; conditions: read-out: apparent Kd, n = 1
[2] = tested on: AKT2; parameters: species or system human, MV4-11 + K-562 + COLO205 + SK-N-BE2 + OVCAR-8; conditions: read-out: apparent Kd; compound concentrations:100 nM and 1000 nM (sheet 'Samples'); n = 1
[3] = tested on: CDK17; parameters: species or system human, MV4-11 + K-562 + COLO205 + SK-N-BE2 + OVCAR-8; conditions: read-out: apparent Kd; compound concentrations:100 nM and 1000 nM (sheet 'Samples'); n = 1
[4] = tested on: CIT; parameters: species or system human, MV4-11 + K-562 + COLO205 + SK-N-BE2 + OVCAR-8; conditions: read-out: apparent Kd; compound concentrations:100 nM and 1000 nM (sheet 'Samples'); n = 1
[5] = tested on: DCTPP1; parameters: species or system human, MV4-11 + K-562 + COLO205 + SK-N-BE2 + OVCAR-8; conditions: read-out: apparent Kd; compound concentrations:100 nM and 1000 nM (sheet 'Samples'); n = 1
[6] = tested on: EPHA1; parameters: species or system human, MV4-11 + K-562 + COLO205 + SK-N-BE2 + OVCAR-8; conditions: read-out: apparent Kd; compound concentrations:100 nM and 1000 nM (sheet 'Samples'); n = 1
[7] = tested on: EPHB6; parameters: species or system human, MV4-11 + K-562 + COLO205 + SK-N-BE2 + OVCAR-8; conditions: read-out: apparent Kd; compound concentrations:100 nM and 1000 nM (sheet 'Samples'); n = 1
[8] = tested on: ERBB3; parameters: species or system human, MV4-11 + K-562 + COLO205 + SK-N-BE2 + OVCAR-8; conditions: read-out: apparent Kd; compound concentrations:100 nM and 1000 nM (sheet 'Samples'); n = 1
[9] = tested on: ERN2; parameters: species or system human, MV4-11 + K-562 + COLO205 + SK-N-BE2 + OVCAR-8; conditions: read-out: apparent Kd; compound concentrations:100 nM and 1000 nM (sheet 'Samples'); n = 1
[10] = tested on: IGF1R; parameters: species or system human, MV4-11 + K-562 + COLO205 + SK-N-BE2 + OVCAR-8; conditions: read-out: apparent Kd; compound concentrations:100 nM and 1000 nM (sheet 'Samples'); n = 1
[11] = tested on: JAK2; parameters: species or system human, MV4-11 + K-562 + COLO205 + SK-N-BE2 + OVCAR-8; conditions: read-out: apparent Kd; compound concentrations:100 nM and 1000 nM (sheet 'Samples'); n = 1
[12] = tested on: MELK; parameters: species or system human, MV4-11 + K-562 + COLO205 + SK-N-BE2 + OVCAR-8; conditions: read-out: apparent Kd; compound concentrations:100 nM and 1000 nM (sheet 'Samples'); n = 1
[13] = tested on: PDGFRB; parameters: species or system human, MV4-11 + K-562 + COLO205 + SK-N-BE2 + OVCAR-8; conditions: read-out: apparent Kd; compound concentrations:100 nM and 1000 nM (sheet 'Samples'); n = 1
[14] = tested on: PYGL; parameters: species or system human, MV4-11 + K-562 + COLO205 + SK-N-BE2 + OVCAR-8; conditions: read-out: apparent Kd; compound concentrations:100 nM and 1000 nM (sheet 'Samples'); n = 1
[15] = tested on: RIOK2; parameters: species or system human, MV4-11 + K-562 + COLO205 + SK-N-BE2 + OVCAR-8; conditions: read-out: apparent Kd; compound concentrations:100 nM and 1000 nM (sheet 'Samples'); n = 1
[16] = tested on: TTN; parameters: species or system human, MV4-11 + K-562 + COLO205 + SK-N-BE2 + OVCAR-8; conditions: read-out: apparent Kd; compound concentrations:100 nM and 1000 nM (sheet 'Samples'); n = 1
[17] = tested on: IRAK3; parameters: species or system human, MV4-11 + K-562 + COLO205 + SK-N-BE2 + OVCAR-8; conditions: read-out: apparent Kd; compound concentrations: 100 nM and 1000 nM (sheet 'Samples'), CATDS: 0.24255292072304399; n = 1
[18] = tested on: LIMK1; parameters: species or system human, MV4-11 + K-562 + COLO205 + SK-N-BE2 + OVCAR-8; conditions: read-out: apparent Kd; compound concentrations: 100 nM and 1000 nM (sheet 'Samples'), CATDS: 0.14732071058877899; n = 1
[19] = tested on: NEK1; parameters: species or system human, MV4-11 + K-562 + COLO205 + SK-N-BE2 + OVCAR-8; conditions: read-out: apparent Kd; compound concentrations: 100 nM and 1000 nM (sheet 'Samples'), CATDS: 0.13907038524561799; n = 1
[20] = tested on: NUAK2; parameters: species or system human, MV4-11 + K-562 + COLO205 + SK-N-BE2 + OVCAR-8; conditions: read-out: apparent Kd; compound concentrations: 100 nM and 1000 nM (sheet 'Samples'), CATDS: 0.15992761786182699; n = 1
[21] = target: Q6ZSR9 (human, UniProt Q6ZSR9); parameters: species or system MV4-11 + K-562 + COLO205 + SK-N-BE2 + OVCAR-8; conditions: read-out: apparent Kd; compound concentrations: 100 nM and 1000 nM (sheet 'Samples'), CATDS: 0.17489786753405201; n = 1
Chain of Q6ZSR9 (Q6ZSR9 whole entry, looked up): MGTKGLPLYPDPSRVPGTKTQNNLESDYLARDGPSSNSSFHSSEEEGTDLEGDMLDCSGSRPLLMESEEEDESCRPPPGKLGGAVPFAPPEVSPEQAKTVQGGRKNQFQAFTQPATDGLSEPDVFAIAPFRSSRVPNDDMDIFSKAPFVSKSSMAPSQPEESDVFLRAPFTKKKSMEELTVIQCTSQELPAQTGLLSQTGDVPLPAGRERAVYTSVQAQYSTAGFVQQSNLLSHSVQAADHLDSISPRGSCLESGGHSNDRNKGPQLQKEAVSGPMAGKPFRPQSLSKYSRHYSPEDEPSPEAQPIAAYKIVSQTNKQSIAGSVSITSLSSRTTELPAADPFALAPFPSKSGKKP

CNc1nc(-c2ccc3c(N)n[nH]c3c2)cc(N2C[C@@H](C(=O)NC3CCCCC3)CC[C@H]2C)n1 [GSK2334470]
potency estimated from few doses ([1]; compound concentrations:100 nM and 1000 nM (sheet 'Samples')): 1.18 µM
potency estimated from few doses [2]: 1.57 µM
potency estimated from few doses [3]: 2.13 µM
potency estimated from few doses [4]: 1.43 µM
potency estimated from few doses [5]: 1.89 µM
potency estimated from few doses [6]: 0.845 µM
potency estimated from few doses [7]: 1.84 µM
potency estimated from few doses [8]: 1.36 µM
potency estimated from few doses [9]: 1.44 µM
potency estimated from few doses [10]: 2.36 µM
potency estimated from few doses [11]: 0.47 µM
potency estimated from few doses [12]: 1.64 µM
potency estimated from few doses [13]: 1.95 µM
potency estimated from few doses [14]: 2.02 µM
potency estimated from few doses [15]: 2.11 µM
potency estimated from few doses [16]: 0.945 µM

COc1cc(Nc2nccc(N3CCC(NC(=O)Nc4cccc(C(C)=O)c4)C3)n2)cc(OC)c1OC (stereo not shown) [GSK1379753A]
potency estimated from few doses ([1]; compound concentrations: 100 nM and 1000 nM (sheet 'Samples'), CATDS: 0.16868464966378999): 1.38 µM
potency estimated from few doses [17]: 0.726 µM
potency estimated from few doses [18]: 1.85 µM
potency estimated from few doses [19]: 2.14 µM
potency estimated from few doses [20]: 1.54 µM
potency estimated from few doses [21]: 1.28 µM
